Bioassay records (PubChem BioAssay)
Compounds with a hit are over-represented: about 4% of the library has one in this group of screens.
GDH-TPI counter-1 – GDH-TPI coupling enzyme inhibitors, primary screen, artefact control for M. tuberculosis FBA inhibitor project, biochemical, absorbance, full deck. GDH-TPI coupled enzyme counterscreen, NADH absorbance. inhibition, % at 4.8 µM. 1.2% of 360,000 active
CCHF vOTU inh – CCHFV vOTU protease inhibitors, primary screen, biochemical, Pep-AMC substrate, fluorescence. 0.55% of 370,000 active. inhibition, % at 11.5 µM. Crimean-Congo hemorrhagic fever virus L polyprotein viral ovarian tumor (vOTU) protease …
FBA Mtb inh – Mtb FBA enzyme inhibitors, primary screen, biochemical, fluorescence, strain H37Rv. AID 588726, 2011. purified M. tuberculosis FBA, fluorescence read-out. Fructose-bisphosphate aldolase (Mycobacterium tuberculosis (strain ATCC 25618 / H37Rv)), …. inhibition, % at 1 µM. 2.3% of 360,000 active; in the data active = inhibition above about 27%
Target sequence (P9WQA3 whole entry, looked up): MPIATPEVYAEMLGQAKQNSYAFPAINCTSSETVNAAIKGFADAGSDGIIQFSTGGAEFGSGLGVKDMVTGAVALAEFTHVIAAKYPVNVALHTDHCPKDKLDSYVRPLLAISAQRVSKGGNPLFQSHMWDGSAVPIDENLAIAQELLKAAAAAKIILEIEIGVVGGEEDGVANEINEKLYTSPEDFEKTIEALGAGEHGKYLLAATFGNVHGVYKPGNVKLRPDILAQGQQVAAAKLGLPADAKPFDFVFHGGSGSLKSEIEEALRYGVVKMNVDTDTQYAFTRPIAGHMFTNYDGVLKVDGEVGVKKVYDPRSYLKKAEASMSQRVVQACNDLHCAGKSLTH
Mtb bLac sens – beta-lactam sensitization of Mtb H37Rv, H37Rv | M. tuberculosis H37Rv growth with meropenem, percent inhibition | inhibition, % at 25 µM | 0.27% of 330,000 active | AID 434955, 2010; call rule not given here;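 also: growth measured after seven days incubation then overnight dye step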
MazF activator – activators of E. coli MazEF toxin-antitoxin RNase, primary screen, biochemical, fluorescence, uHTS; Endoribonuclease toxin MazF (Escherichia coli (strain K12)), P0AE70; FAM/BHQ RNA-DNA oligo cleavage fluorescence, 5 h; activation, % at 20 µM; 0.32% of 350,000 active; in the data active = activation above about 50%
Target sequence (P0AE70 whole entry, looked up): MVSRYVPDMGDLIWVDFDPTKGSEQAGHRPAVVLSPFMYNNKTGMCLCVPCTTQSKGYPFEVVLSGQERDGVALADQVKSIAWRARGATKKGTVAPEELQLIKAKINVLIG
Mtb FBA inh conf – M. tuberculosis aldolase blockers, biochemical, fluorescence, strain H37Rv, confirmation | inhibition, % at 1 µM | purified M. tuberculosis FBA, fluorescence read-out | 78% of 5,600 active | AID 651616, 2012 | shares compounds with FBA Mtb inh; in the data active = inhibition above about 27%
GDH-TPI counter-2 – GDH-TPI coupling enzyme inhibitors, artefact control for M. tuberculosis FBA inhibitor project, biochemical, fluorescence, high throughput | 81% of 5,600 active | shares compounds with FBA Mtb inh | GDH-TPI coupled enzyme counterscreen | AID 652141, 2013 | inhibition, % at 1 µM; in the data active = inhibition above about 10%
Large screens that a line does not name were inactive (follow-up assays come after a bar, where shown). Rule as the data show it, unless noted: active = inhibition above about 30%; inactive = the rest.

Cc1cccc(N=C2NC(=O)/C(=C\c3cccs3)S2)c1	none
Cc1cc(C)n(-c2nncn2/N=C/c2ccccc2F)n1	none
Cc1coc2c1c(C)cc1oc(=O)c(CC(=O)NCC(=O)O)c(C)c12	FBA Mtb inh 101 | Mtb FBA inh conf 141 | GDH-TPI counter-2 94
Cc1cc(=O)[nH]c(SCC(=O)Nc2cccc(Cl)c2F)n1	none (no result: GDH-TPI counter-1, FBA Mtb inh, Mtb bLac sens, MazF activator)
CC(C)C(=O)Nc1ccc(Nc2ccccc2)cc1	none
Cc1cc(OC(C)C(=O)NCC(O)c2ccccc2)c2c(C)cc(=O)oc2c1 (stereo not given)	FBA Mtb inh 71 | Mtb FBA inh conf 111 | GDH-TPI counter-2 98
CCOCCCNC(=S)Nc1ccc2nc(N3CCOCC3)cc(C)c2c1	FBA Mtb inh 32 | Mtb FBA inh conf active | GDH-TPI counter-2 active
Cc1cc(=O)oc2c(C)c(OC3CCCCC3=O)ccc12 (stereo not given)	FBA Mtb inh 39 | Mtb FBA inh conf active | GDH-TPI counter-2 192
C=CCSc1nc(N)c2c3c(sc2n1)CN(C)CC3	none
COc1ccc(Br)cc1C=NNC(=O)c1ccncc1	none (no result: GDH-TPI counter-1, FBA Mtb inh, Mtb bLac sens, MazF activator)
CN1C(=O)[C@H]2[C@@H](C3CC3)N3C(=O)CN(Cc4ccccn4)C(=O)[C@@]3(Cc3ccccc3)[C@H]2C1=O	FBA Mtb inh 68 | Mtb FBA inh conf 70 | GDH-TPI counter-2 57
CC(=O)Nc1ccc(-c2cc(C(=O)O)c3ccccc3n2)cc1	FBA Mtb inh 56 | Mtb FBA inh conf active | GDH-TPI counter-2 195
O=c1[nH]c(N2CCOCC2)cc2ccccc12	FBA Mtb inh 45 | Mtb FBA inh conf 144 | GDH-TPI counter-2 100
CCc1cc2c(CN(C)Cc3ccccc3F)cc(=O)oc2cc1O	FBA Mtb inh 58 | Mtb FBA inh conf active | GDH-TPI counter-2 active
COc1ccc(-n2c(COc3ccccc3)nnc2SCC(=O)Nc2ccccc2-c2ccccc2)cc1	none (no result: GDH-TPI counter-1, FBA Mtb inh, Mtb bLac sens, MazF activator)
Cc1c(O)ccc2c(CN3CCN(Cc4ccccc4)CC3)cc(=O)oc12	FBA Mtb inh 36 | Mtb FBA inh conf active | GDH-TPI counter-2 active
CSc1ccc(/C=N/NC(=O)c2ccc(C)c(C)c2)cc1	none
Brc1ccc2nc(-c3ccc(CN4CCC5(CC4)CNc4ccccc45)cc3)c(-c3ccccc3)nc2c1	none (no result: GDH-TPI counter-1, FBA Mtb inh, Mtb bLac sens, MazF activator)
CCc1cc(=O)oc2cc(OC3CCCCC3=O)ccc12 (stereo not given)	FBA Mtb inh 53 | Mtb FBA inh conf 192 | GDH-TPI counter-2 164
COc1ccc(CCNC(=O)CCC(=O)n2ncc3ccc(Cl)cc32)cc1OC	none
COc1cc(C(=O)NCCC2=CCCCC2)cc(OC)c1OC	none
Cc1csc2ncc(C(=O)Nc3ccon3)c(=O)n12	FBA Mtb inh 55 | Mtb FBA inh conf 124 | GDH-TPI counter-2 105
COc1ccc(C(C(=O)N(C)C2CCCC2)N(Cc2ccc(F)cc2)C(=O)c2ccc3ccccc3c2)cc1OC (stereo not given)	none (no result: GDH-TPI counter-1, FBA Mtb inh, Mtb bLac sens, MazF activator)
CCOc1ccc(OCCOCCN2CCOCC2)cc1	none
CN(Cc1cn(CC2CCCCC2)nn1)S(=O)(=O)c1ccccc1Br	none (no result: GDH-TPI counter-1, FBA Mtb inh, Mtb bLac sens, MazF activator)
CCCc1cc(=O)oc2c(C)c(OCC(=O)N3CCC(C(=O)O)(c4ccccc4)CC3)ccc12	FBA Mtb inh 32 | Mtb FBA inh conf 103 | GDH-TPI counter-2 91
Cc1ccc(-n2c(C)cc(/C=N/NC(=O)Cn3c4ccccc4c(=O)c4ccccc43)c2C)cc1	FBA Mtb inh 74 | Mtb FBA inh conf 133 | GDH-TPI counter-2 119
O=c1cc(CN2CCc3ccccc32)c2ccc(O)cc2o1	FBA Mtb inh 41 | Mtb FBA inh conf inactive | GDH-TPI counter-2 inactive
COc1cccc2oc3ccc(C#Cc4ccccn4)cc3c(=O)c12	FBA Mtb inh 86 | Mtb FBA inh conf 99 | GDH-TPI counter-2 83
CCC(CO)Nc1ccn2nc(-c3cccs3)cc2n1 (stereo not given)	FBA Mtb inh 39 (no result: Mtb bLac sens, MazF activator) | Mtb FBA inh conf active | GDH-TPI counter-2 active
O=C(CSc1nnc(-c2ccncc2)o1)Nc1nncs1	none
COCCn1c(=N)c(S(=O)(=O)c2ccc(F)cc2)cc2c(=O)n3ccccc3nc21	FBA Mtb inh 34 | Mtb FBA inh conf 52 | GDH-TPI counter-2 41
Cc1nc2sc3c(O)cc(=O)[nH]c3c2c(C)c1C	FBA Mtb inh 33 | Mtb FBA inh conf 73 | GDH-TPI counter-2 69
Cc1ccc(-n2c(SCc3nc4ccccc4[nH]3)nnc2-c2ccccn2)cc1	none (no result: GDH-TPI counter-1, FBA Mtb inh, Mtb bLac sens, MazF activator)
CC(=O)Nc1ccc(S(=O)(=O)N2CCC(C(=O)NCCC(=O)Nc3ccccc3)CC2)cc1	none
Fc1ccc(N2N=C(c3cccs3)CC2c2ccccc2)cc1 (stereo not given)	none
COc1ccc(C2Nc3ccccc3C(=O)N2Cc2ccccc2)cc1 (stereo not given)	FBA Mtb inh 39 | Mtb FBA inh conf 167 | GDH-TPI counter-2 135
Cn1c(=O)c(-c2ccccc2)c(O)c2ccccc21	none
CCOc1ccc(-c2cc(C(=O)NCCCN3CCCC3)c3ccccc3n2)cc1	FBA Mtb inh 28 | Mtb FBA inh conf inactive | GDH-TPI counter-2 16
Cc1cccn2c(=O)c3cc(C(=O)NC4CCCC4)c(=N)n(Cc4ccc(F)cc4)c3nc12	FBA Mtb inh 60 | Mtb FBA inh conf inactive | GDH-TPI counter-2 inactive
Cc1cc(C)nc(SCc2nc3nc(C)cc(C)n3c2Br)n1	FBA Mtb inh 30 | Mtb FBA inh conf 36 | GDH-TPI counter-2 22
CCc1cc2c(CN3CCN(Cc4ccccc4)CC3)cc(=O)oc2cc1O	FBA Mtb inh 97 | Mtb FBA inh conf 113 | GDH-TPI counter-2 93
Cc1ccc(-c2cc(C(=O)NCCCN3CCOCC3)c3ccccc3n2)cc1	FBA Mtb inh 50 | Mtb FBA inh conf inactive | GDH-TPI counter-2 inactive
N=c1c(S(=O)(=O)c2ccccc2)cc2c(=O)n3ccccc3nc2n1CC1CCCO1 (stereo not given)	FBA Mtb inh 69 | Mtb FBA inh conf active | GDH-TPI counter-2 active
CC(C)CN1C(=O)[C@]2(CC(=O)N(C)C2c2ccccc2)c2cc(-n3cc(C4=CCCCC4)nn3)ccc21 (stereo not given in full)	none (no result: GDH-TPI counter-1, FBA Mtb inh, Mtb bLac sens, MazF activator)
